PLC-gamma1 inh = PLC-gamma1 enzyme inhibitors, primary screen, biochemical, fluorescence, purified enzyme; 1-phosphatidylinositol 4,5-bisphosphate phosphodiesterase gamma-1 (Homo sapiens), P19174; fluorogenic substrate; inhibition, % at 12.2 µM; 370,000 compounds, 0.84% hits; AID 720700, 2013; in the data active = inhibition above about 9.5%
PLCb3 inh = human PLC-beta3 inhibitors, primary screen, biochemical, fluorescence | 1-phosphatidylinositol 4,5-bisphosphate phosphodiesterase beta-3 (Homo sapiens), Q01970 | Purified PLC-beta3, fluorogenic substrate | inhibition, % at 12.2 µM | 370,000 compounds, 0.18% hits | AID 720704, 2013;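 note: 0% = median of compound wells on plate and 100% = full blocker control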
MBD2 inh = inhibitors of MBD2 binding to methylated DNA, primary screen, biochemical, TR-FRET, DNA-binding domain, human; 370,000 compounds, 0.31% hits; inhibition, % at 4.4 µM; Methyl-CpG-binding domain protein 2 (Homo sapiens), Q9UBB5; MBD2 binding to methylated oligonucleotide; in the data active = inhibition above about 13%
Target sequence (Q9UBB5 whole entry, looked up, the tested form may be a part): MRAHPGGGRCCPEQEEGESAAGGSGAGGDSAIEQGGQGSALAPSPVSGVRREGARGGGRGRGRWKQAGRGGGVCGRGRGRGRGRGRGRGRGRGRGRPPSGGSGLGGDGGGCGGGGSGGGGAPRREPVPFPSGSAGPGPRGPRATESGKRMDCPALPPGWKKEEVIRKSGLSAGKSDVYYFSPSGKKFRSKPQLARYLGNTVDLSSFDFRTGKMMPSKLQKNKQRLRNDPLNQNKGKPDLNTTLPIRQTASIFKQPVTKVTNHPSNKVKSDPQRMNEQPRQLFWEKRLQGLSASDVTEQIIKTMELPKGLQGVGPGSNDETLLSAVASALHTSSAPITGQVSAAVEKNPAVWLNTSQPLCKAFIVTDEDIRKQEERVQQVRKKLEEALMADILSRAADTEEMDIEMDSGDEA
UHRF1 MBD2 ctr = UHRF1 methylated DNA binding inhibitors, primary screen, counter-screen for MBD2 inhibitor project, biochemical, TR-FRET, human UHRF1, single concentration; AID 687016, 2013; UHRF1 binding to methylated oligo; inhibition, % at 4.4 µM; 370,000 compounds, 0.75% hits; in the data active = inhibition above about 21%;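 note: UHRF1 SRA domain binding a hemimethylated CpG hairpin DNA probe; 0% = median of test compound wells and 100% = reference inhibitor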
LEDGF integ inh = blockers of LEDGF/p75-dependent integrase strand transfer – biochemical, TR-FRET, high throughput, primary screen | HIV-1 integrase (with human LEDGF/p75) | TR-FRET IN-LEDGF/p75 DNA integration, Eu/Cy5 | inhibition, % at 3.7 µM | 370,000 compounds, 0.64% hits;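 active = inhibition above the screen-wide mean plus 3 SD, cut at about 13% in these data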;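 note: signal is the Cy5 over europium emission ratio at 671 and 618 nm; 0% = plate median of compound wells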
PLCg1 ctr = PLC-gamma1 enzyme inhibitors, counter-screen for PLC-beta3 inhibitor project, biochemical, fluorescence. shares compounds with PLC-gamma1 inh. AID 743258, 2014. purified PLC-gamma1, fluorogenic substrate. inhibition, % at 12.3 µM. 3,300 compounds, 3.1% hits; in the data active = inhibition above about 9.5%
PLCb3 confirm = PLC-beta3 inhibitor confirmation, biochemical, fluorescence, purified enzyme | fluorogenic substrate fluorescence | shares compounds with PLC-gamma1 inh | inhibition, % at 12.3 µM | 3,300 compounds, 1% hits
Starred values were filed as active, the others as inactive; i = inactive; . = no result shown. Rows were chosen to be rich in hits. Some 2.4% of all compounds tested hit in one or more screens of this group. Cut-off read from the data, not from the text of the source, unless noted: active = inhibition above about 11%; inactive = the rest.

SMILES	PLC-gamma1 inh	PLCb3 inh	MBD2 inh	UHRF1 MBD2 ctr	LEDGF integ inh	PLCg1 ctr	PLCb3 confirm
Cc1ccccc1NC(=O)N(C)[C@H]1C[C@H]2c3[nH]c4c(-c5ccc6c(c5)OCO6)cccc4c3CCN2C[C@H]1[C@H](C)O	-8.8	-13.8	3.4	-0.1	-2.8	.	.
O=C(Cn1cnc2ccccc2c1=O)N1CCCCC1	6.6	3.3	-1.8	0.6	4.7	.	.
CCCOc1ccccc1OCC(=O)Nc1cc(Cl)ccc1-n1cncn1	11.0*	5.3	3.4	3.7	4.6	-1.9	-334.0
CCC(C)[C@H](NC(=O)[C@@H]1Cc2ccccc2CN1)C(=O)NCc1ccc(C)cc1 (stereo partly drawn)	9.8*	-5.1	3.3	5.7	2.8	-0.2	-0.8
CCOc1ncccc1C(=O)N=c1sccn1C	12.3*	-2.4	2.6	2.8	7.6	-4.3	0.6
CCCOc1ccc(N2CC(C(=O)Nc3ccc(N4CCOCC4)cc3)CC2=O)cc1 (stereo not drawn)	-0.6	-1.8	-0.5	0.5	-5.1	.	.
CCOC(=O)C1(Cc2cccc(Cl)c2)CCCN(C(=O)c2cc(C)n(C)n2)C1 (stereo not drawn)	10.0*	-2.5	-1.8	3.7	4.8	-2.3	1.5
CCCCC(=O)Nc1ccc(C)c(O)c1	9.6*	11.0*	-1.6	4.7	1.5	1.4	2.1
C#CCCCN([C@H](C(=O)OC)C(C)C)S(=O)(=O)c1ccccc1Br	1.8	4.3	-1.9	2.1	4.7	.	.
O=c1[nH]n2c(=O)c3c([nH]c2c1N=Nc1cccc(Cl)c1)CCC3	10.0*	7.3	-14.3	-14.4	7.7	4.5	-0.7
CC(C)CN1C(=O)C[C@]2(C(=O)N(C)c3ccc(NS(=O)(=O)C4CCCCC4)cc32)C1c1ccccc1 (stereo partly drawn)	-2.0	-3.5	-0.2	0.2	0.6	.	.
O=S(=O)(c1ccccc1)N1N=C(c2cccs2)CC1c1ccc(F)cc1 (stereo not drawn)	3.7	12.2*	-4.4	1.8	3.0	-4.1	-4.4
Cc1ccc(S(=O)(=O)N2c3ccc(F)cc3C[C@H]2CSc2ccccc2)cc1	2.6	0.7	-3.1	1.2	2.7	.	.
Oc1ccc(C[C@H]2CNCCN2CCC23CC4CC(CC(C4)C2)C3)cc1	9.8*	11.1*	-2.8	2.4	3.7	-5.8	-1.5
CC1OC(OC2C(Oc3c(-c4ccc(O)cc4)oc4cc(O)cc(O)c4c3=O)OC(COC3O[C@@H](C)[C@H](O)[C@@H](O)C3O)C(O)C2O)C(O)C(O)C1O (stereo partly drawn)	5.2	5.3	-5.3	2.6	-1.1	.	.
COC(=O)[C@]12CCCCC=C1N(Cc1ccc(OC)cc1)C(=O)[C@@H]2CC(=O)N1CCCC1	0.5	1.2	1.6	2.5	-4.3	.	.
O=C(Nc1c(-c2ccc(F)cc2)nc2ncccn12)C1CC1	i	i	2.2	0.6	2.0	.	.
COc1ccc(S[C@]2(C(=O)N3CCN(c4ncccn4)CC3)CC(=O)N(c3ccc(C#N)cc3)[C@@H]2c2ccc(OC)cc2)cc1	-0.9	-3.9	-7.5	1.1	-1.9	.	.
CCOc1ccc(NC(=O)CN(C)C(=O)c2cc(C)oc2C)cc1OCC	3.5	-9.5	-0.3	3.5	-3.7	.	.
C=C(C)C(=O)N1CC2(CC(c3cccc(NC(=O)/C=C\C=C/C)c3)=NO2)C[C@H]1C(N)=O (stereo partly drawn)	2.8	-0.7	2.1	3.9	2.4	.	.
CCC[C@H](/C=C/C(=O)OC(C)(C)C)Sc1ccc(OC)cc1	1.9	-0.8	-3.6	-0.2	-1.8	.	.
CC(=O)c1cc(-c2ccccc2)c(=O)n2c1CCC2	-0.2	-2.3	-3.8	-2.0	-1.2	.	.
O=C(NC1CCCC1)C(c1cccnc1)N(C(=O)c1csnn1)c1ccc(F)cc1 (stereo not drawn)	9.7*	-5.1	3.0	3.1	-2.9	-0.7	5.0
COc1ccccc1NC(=O)c1ccc(NC(=O)CN2CCN(C(=O)c3ccco3)CC2)cc1	-0.7	-2.5	0.6	-2.0	4.0	.	.
CCCCN1CNC(=S)N(c2ccccc2OCC)C1	11.2*	2.5	-0.1	3.8	-1.2	0.9	4.0
SMILES	PLC-gamma1 inh	PLCb3 inh	MBD2 inh	UHRF1 MBD2 ctr	LEDGF integ inh	PLCg1 ctr	PLCb3 confirm
O=C(NCCC(c1ccccc1)c1ccccc1)c1ccc(Br)o1	1.1	3.2	-9.7	-2.9	-1.6	.	.
Cc1ccc(S(=O)(=O)N2CCCC2C(=O)N2CCc3ccccc3C2)cc1C (stereo not drawn)	-2.5	-0.4	0.9	5.0	-1.5	.	.
O=C(O)CCCn1cc(NC(=O)COc2ccccc2)cn1	11.3*	-1.4	3.2	2.8	3.8	-1.1	2.1
COc1ccccc1C(=O)Nc1ccccc1N1CCN(S(C)(=O)=O)CC1	11.3*	8.2	-1.9	0.7	-1.0	8.8	3.1
C#CCN1CC(N(C)CCOC(=O)c2ccc(OC)c(OC)c2)CS1(=O)=O (stereo not drawn)	-0.1	-1.9	-2.5	-1.4	-1.5	.	.
CCOc1ccc(NC(=O)CN(C)C(=O)c2ccc(C)o2)cc1OCC	15.0*	-1.2	3.0	4.2	-0.3	4.5	3.1
CC(SC(C)C(=O)NN=Cc1cccc(Cl)c1)C(=O)NN=Cc1cccc(Cl)c1 (stereo not drawn)	9.1	11.1*	-2.1	2.0	-0.9	-12.3	-3.5
COC(=O)[C@]12C[C@H](CC(=O)N3CCCCC3)C(=O)N(CCC3=CCCCC3)C1=C[C@H](C1CCCC1)O[C@@H]2C	10.8*	-6.8	9.2	5.2	-0.4	1.2	-1.1
Cc1ccc(NC(=O)Cn2nnc(C(=O)NCc3ccccc3)c2N)cc1C	10.9*	-0.1	-0.8	0.7	-3.7	-3.2	-0.7
Cc1nn(-c2cc(N3CCCCC3)ccc2[N+](=O)[O-])c(=O)c2ccccc12	0.6	5.2	-1.6	-3.0	-3.7	.	.
CCOCCn1c(CC)nc2ccccc21	-0.2	-6.8	-2.8	2.3	-1.5	.	.

Compound activity as filed in PubChem.
